Assay outcomes (PubChem)
MsrA inhibitor: inhibitors of bovine MsrA. hit rate 0.75% among 360,000. AID 651718. inhibition, % at 15.5 µM. purified bovine MsrA, absorbance read-out;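 also: 0% = vehicle wells with enzyme and 100% = reference inhibitor wells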
MsrA act: bovine methionine sulfoxide reductase A activation; purified bovine MsrA, absorbance read-out; activation, % at 10.6 µM; hit rate 0.3% among 360,000; AID 602163; in the data active = activation above about 7.5%;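 also: 0% = vehicle and 100% = reference activator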
rCAG binder: molecules binding r(CAG) RNA repeats | r(CAG) RNA repeat, TO-PRO-1 dye displacement fluorescence | inhibition, % at 3 µM | hit rate 1.3% among 370,000 | AID 651821;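 active = inhibition above the plate cutoff, the mean of all test compounds on that plate plus 3 SD, cut at about 35% in these data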;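 also: 0% = DMSO alone and 100% = 100 µM mitoxantrone as full dye displacement; higher means more dye released from RNA so lower well fluorescence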
HGIII-sPLA2 inh: Blocks human group III sPLA2 activity | hit rate 0.56% among 370,000 | QFRET BODIPY PC-A2 liposome hydrolysis, fluorescence | Q9NZ20 | inhibition, % at 12.2 µM;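 active = inhibition above mean plus 3 SD of compounds lying within the high and low control bounds, cut at about 19% in these data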;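 also: 0% = median of test compound wells and 100% = no enzyme DMSO wells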
Target sequence (Q9NZ20 whole entry, looked up): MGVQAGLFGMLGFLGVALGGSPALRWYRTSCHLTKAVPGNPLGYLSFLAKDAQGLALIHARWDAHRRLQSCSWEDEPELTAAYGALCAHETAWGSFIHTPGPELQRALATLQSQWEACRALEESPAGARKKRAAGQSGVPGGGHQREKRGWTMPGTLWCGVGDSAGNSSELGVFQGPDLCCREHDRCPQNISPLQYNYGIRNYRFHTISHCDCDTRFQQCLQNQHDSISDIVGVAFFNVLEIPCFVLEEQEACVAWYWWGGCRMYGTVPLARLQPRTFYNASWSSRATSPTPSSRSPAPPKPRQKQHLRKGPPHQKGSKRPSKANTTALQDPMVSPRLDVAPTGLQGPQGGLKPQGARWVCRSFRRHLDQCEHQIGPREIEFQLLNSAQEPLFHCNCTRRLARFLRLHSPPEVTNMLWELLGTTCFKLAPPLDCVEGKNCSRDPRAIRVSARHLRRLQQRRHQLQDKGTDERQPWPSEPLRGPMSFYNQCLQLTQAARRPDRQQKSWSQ
MsrA inh confirm: bovine MsrA inhibition, confirmed. shares compounds with MsrA inhibitor. purified bovine MsrA, absorbance read-out. inhibition, % at 15.5 µM. hit rate 41% among 2,300. AID 651822;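 also: coupled to thioredoxin reductase with NADPH and selenocystamine and DMSO as substrate; 0% = vehicle only and 100% = full effect of reference inhibitor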
Active calls of the source: *. Rows were chosen to be rich in hits. Some 2.8% of all compounds tested hit in one or more screens of this group. Rule as the data show it, unless noted: active = inhibition above about 4.5%; inactive = the rest.

How did COCCCNc1oc(/C=C/c2ccccc2)nc1C#N do in these assays?
MsrA inhibitor: 5.9*; MsrA act: -5; rCAG binder: -4; HGIII-sPLA2 inh: -1; MsrA inh confirm: 4

What do the screens show for `CCOC(=O)c1c(C)n(C)c2cc([N+](=O)[O-])c(O)c([N+](=O)[O-])c12`?
MsrA inhibitor: 1; MsrA act: -2; rCAG binder: -1; HGIII-sPLA2 inh: 4

What do the screens show for `O=C(O)c1cccc(Nc2nc(C(F)(F)F)nc3ccccc23)c1`?
MsrA inhibitor: 4.7*; MsrA act: -7; rCAG binder: 15; HGIII-sPLA2 inh: -5; MsrA inh confirm: 2

How did CCOc1cc(/C=C2/NC(=O)NC2=O)cc([N+](=O)[O-])c1O do in these assays?
MsrA inhibitor: 5.6*; MsrA act: -15; rCAG binder: 6; HGIII-sPLA2 inh: 16; MsrA inh confirm: 4

How did c1ccc2sc(-c3csc4c3CCNC4)nc2c1 do in these assays?
HGIII-sPLA2 inh: -1

Results for CCOc1cc2c(cc1C=O)OC(C)C2 (configuration not stated) ?
MsrA inhibitor: 4.8*; MsrA act: -3; rCAG binder: -1; HGIII-sPLA2 inh: 8; MsrA inh confirm: 2

How did Cc1ccc(N2CC(C(N)=O)CC2=O)cc1C (configuration not stated) do in these assays?
MsrA inhibitor: 1; MsrA act: -3; rCAG binder: 1; HGIII-sPLA2 inh: 8

Results for Cc1ccc(NC(=O)c2cc(NC(=O)CCC(=O)O)ccc2N2CCCCC2)cc1 ?
MsrA inhibitor: 1; MsrA act: -1; rCAG binder: 11; HGIII-sPLA2 inh: 9

What do the screens show for `CC1(C)CCC(=O)N(c2ccc(OC(F)(F)F)cc2)C1=O`?
MsrA inhibitor: 0; MsrA act: -2; rCAG binder: 0; HGIII-sPLA2 inh: 1

What do the screens show for `COCCn1c(SCC(N)=O)nc2c(c1=O)SC(C)C2` (configuration not stated)?
MsrA inhibitor: 4.7*; MsrA act: -2; rCAG binder: 1; HGIII-sPLA2 inh: 5; MsrA inh confirm: 2

How did COc1ccc(/C=C/C(=O)Nc2ccccc2)cc1S(=O)(=O)N1CCOCC1 do in these assays?
MsrA inhibitor: 2; MsrA act: -2; rCAG binder: 26; HGIII-sPLA2 inh: 0

How did CN(C)S(=O)(=O)c1cccc(NC(=O)c2ccc(Sc3nncn3C)c([N+](=O)[O-])c2)c1 do in these assays?
MsrA inhibitor: 1; MsrA act: -2; rCAG binder: 14; HGIII-sPLA2 inh: -16

What do the screens show for `CCOC(=O)C(CC)n1cnc2c(nnn2-c2cccc(OC)c2)c1=O` (configuration not stated)?
MsrA inhibitor: 1; MsrA act: -1; rCAG binder: -1; HGIII-sPLA2 inh: -3

How did O=C(O)c1cc([N+](=O)[O-])cc2ccccc12 do in these assays?
MsrA inhibitor: 0; MsrA act: -4; rCAG binder: 0; HGIII-sPLA2 inh: -1

Results for O=Cc1cn(-c2ccccc2)nc1-c1cccnc1 ?
MsrA inhibitor: 11*; MsrA act: -8; rCAG binder: 0; HGIII-sPLA2 inh: 8; MsrA inh confirm: 4

Results for N#Cc1c(-c2cccc(Cl)c2)[nH]c(=S)[nH]c1=O ?
MsrA inhibitor: 3; MsrA act: 5; rCAG binder: 7; HGIII-sPLA2 inh: 7

Results for COc1ccc2c(Cl)c(-c3nnc4n3CCCCC4)sc2c1 ?
MsrA inhibitor: 0; MsrA act: 0; rCAG binder: 0; HGIII-sPLA2 inh: -7

Results for Cn1c(=O)[nH]c(=O)c2c1nc(N1CCCCC1)n2C/C=N/NC(=O)c1cc(Br)ccc1O ?
MsrA inhibitor: 1; MsrA act: 5; rCAG binder: 17; HGIII-sPLA2 inh: -1

What do the screens show for `Fc1ccccc1-c1n[nH]c(=S)n1/N=C/c1c[nH]c2ccccc12`?
MsrA inhibitor: 11*; MsrA act: 0; rCAG binder: 18; HGIII-sPLA2 inh: -5; MsrA inh confirm: 7.3*

What do the screens show for `O=C(CNC(=O)c1ccccc1)NCC(=O)OCC(=O)c1ccc(F)cc1`?
MsrA inhibitor: -2; MsrA act: -4; rCAG binder: -4; HGIII-sPLA2 inh: 3

How did Cc1cccc(N=c2oc3cc(O)ccc3cc2C(N)=O)c1 do in these assays?
MsrA inhibitor: 8.0*; MsrA act: 0; rCAG binder: 22; HGIII-sPLA2 inh: -10; MsrA inh confirm: 10*

Results for CC[n+]1c(/C=C(\C)OC)sc2ccccc21 ?
MsrA inhibitor: 5.8*; MsrA act: -12; rCAG binder: 1; HGIII-sPLA2 inh: 8; MsrA inh confirm: 5.0*
